Results taken from the supplement of paper PMC13380429.

Tested on: Vero E6 infected with SARS-CoV-2
Experiment: inhibition of SARS-CoV-2 cytopathic effect; higher = more antiviral protection, active = above 15
Conditions: 48 h

Measured: inhibition of SARS-CoV-2 cytopathic effect

NC[C@H]1O[C@H](O[C@H]2[C@H](O[C@@H]3O[C@H](CO)[C@@H](O)[C@H]3O)[C@@H](O)[C@H](N)C[C@@H]2N)[C@H](N)[C@@H](O)[C@@H]1O [ribostamycin-sulfate]
inactive: 1 nM 2.02% | 8.33 nM -0.235% | 100 nM -0.77% | 833.33 nM -1.25% | 10000 nM -0.88%

OCc1cccnc1 [nicotinyl-alcohol-tartrate]
inactive: 1 nM -0.34% | 8.33 nM -0.51% | 100 nM -0.17% | 833.33 nM 0.73% | 10000 nM -0.73%

CCCCC/C=C\C/C=C\C/C=C\CCCCC(=O)O [gamma-linolenic-acid]
inactive: 1 nM -0.6% | 8.33 nM -2.39% | 100 nM -2.33% | 833.33 nM -1.24% | 10000 nM -1.03%

O=c1cc(-c2ccc(O)cc2)oc2cc(O)cc(O)c12 [apigenin]
inactive: 1 nM -2.83% | 8.33 nM -3.34% | 100 nM -1.73% | 833.33 nM 0.85% | 10000 nM 6.4%

COCC1=C(C(=O)O)N2C(=O)[C@@H](NC(=O)/C(=N\OC)c3csc(N)n3)[C@H]2SC1 [cefpodoxime]
inactive: 1 nM -1.12% | 8.33 nM -1.09% | 100 nM -1.76% | 833.33 nM -0.98% | 10000 nM -1.12%

COc1ccc2c(c1)C(=O)N(CCc1ccc(S(=O)(=O)NC(=O)NC3CCCCC3)cc1)C(=O)C2(C)C [gliquidone]
inactive: 1 nM -1.78% | 8.33 nM 2.65% | 100 nM 2.68% | 833.33 nM -0.14% | 10000 nM -0.29%

c1cnc2cc3c(cc2n1)[C@@H]1CNC[C@H]3C1 [varenicline]
inactive: 1 nM 1.15% | 8.33 nM 1.67% | 100 nM -1.63% | 833.33 nM -1.66% | 10000 nM 3.97%

O=C(O)c1ccccc1C(=O)Nc1ccc(S(=O)(=O)Nc2nccs2)cc1 [phthalylsulfathiazole]
inactive: 1 nM -0.6% | 8.33 nM 1.91% | 100 nM 1.2% | 833.33 nM 1.78% | 10000 nM -0.84%

Cc1cc(C)c(CNC(=O)c2cc(-c3ccc(N4CCN(C)CC4)nc3)cc3c2c(C)cn3C(C)C)c(=O)[nH]1
inactive: 1 nM -3.53% | 8.33 nM -2.54% | 100 nM -3.49% | 833.33 nM -2.29% | 10000 nM -3.02%

NC(=O)c1cnc2[nH]ccc2c1N[C@@H]1[C@@H]2CC3C[C@H]1C[C@@](O)(C3)C2
inactive: 1 nM -1.55% | 8.33 nM -1.31% | 100 nM -1.46% | 833.33 nM -0.12% | 10000 nM -1.65%

CC(=O)OC[C@H]1O[C@@](COC(C)=O)(O[C@H]2O[C@H](COC(C)=O)[C@@H](OC(C)=O)[C@H](OC(C)=O)[C@H]2OC(C)=O)[C@@H](OC(C)=O)[C@@H]1OC(C)=O [sucrose-octaacetate]
inactive: 1 nM 0.66% | 8.33 nM 1.07% | 100 nM -1.24% | 833.33 nM -0.47% | 10000 nM -0.86%

C[C@H](CCC(=O)NCCS(=O)(=O)O)[C@H]1CC[C@H]2[C@@H]3[C@@H](O)C[C@@H]4C[C@H](O)CC[C@]4(C)[C@H]3CC[C@]12C [ursodeoxycholyltaurine]
inactive: 1 nM -1.76% | 8.33 nM 3.52% | 100 nM 1.07% | 833.33 nM -3.74% | 10000 nM -4.25%

COc1cc(-n2c(=S)[nH]c3ccccc3c2=O)c(Cl)cc1Cl [mdivi-1]
inactive: 1 nM 0.74% | 8.33 nM 0.3% | 100 nM -0.2% | 833.33 nM -0.45% | 10000 nM -1.37%

Cc1cccc(NC(=O)CN2CCC(c3ccccn3)CC2)c1
inactive: 1 nM 1.23% | 8.33 nM 1.06% | 100 nM -0.12% | 833.33 nM 0% | 10000 nM 3.09%

O[C@@H](COc1cccc2ncccc12)CN1CCN([C@@H]2c3ccccc3[C@@H]3[C@H](c4ccccc42)C3(F)F)CC1 [zosuquidar]
inactive: 1 nM -0.36% | 8.33 nM 1.65% | 100 nM 0.11% | 833.33 nM 0.85% | 10000 nM -3.28%

CCCN(CCC)CCc1cccc2c1CC(=O)N2 [ropinirole]
inactive: 1 nM 0.18% | 8.33 nM -0.55% | 100 nM -1.05% | 833.33 nM 2.2% | 10000 nM -0.98%

O=P(O)(O)C(O)(Cc1cccnc1)P(=O)(O)O [risedronate]
inactive: 1 nM -0.54% | 8.33 nM -1.25% | 100 nM -0.67% | 833.33 nM 3.13% | 10000 nM 1.96%

CC(C)NCCCn1c(Sc2cc3c(cc2I)OCO3)nc2c(N)ncnc21
inactive: 1 nM -3.36% | 8.33 nM -0.68% | 100 nM -0.95% | 833.33 nM -7.21% | 10000 nM -3.3%

CCCN1CCCC(c2cccc(O)c2)C1 (stereo in doubt) [preclamol]
inactive: 1 nM -0.2% | 8.33 nM -0.3% | 100 nM 0.42% | 833.33 nM 1.02% | 10000 nM -1.58%

CC(=O)N(CC(C)C(=O)O)c1c(I)cc(I)c(N)c1I (stereo not given) [iocetamic-acid]
inactive: 1 nM -1.3% | 8.33 nM 1.93% | 100 nM 1.81% | 833.33 nM 0.62% | 10000 nM 3.4%

NCC[C@H](O)C(=O)N[C@@H]1C[C@H](N)[C@@H](O[C@H]2O[C@H](CN)[C@@H](O)[C@H](O)[C@H]2O)[C@H](O)[C@H]1O[C@H]1O[C@H](CO)[C@@H](O)[C@H](N)[C@H]1O [amikacin]
inactive: 1 nM -1.45% | 8.33 nM 0.75% | 100 nM 0.51% | 833.33 nM 2.36% | 10000 nM -0.28%

COc1cc(OC)cc(-c2ccc3c(-c4ccc(F)cc4)n[nH]c3n2)c1
inactive: 1 nM 12% | 8.33 nM -1.07% | 100 nM 2.95% | 833.33 nM 1.46% | 10000 nM -0.11%

CO[C@@H]1[C@H](N(C)C(=O)c2ccccc2)C[C@H]2O[C@]1(C)n1c3ccccc3c3c4c(c5c6ccccc6n2c5c31)C(=O)NC4 [midostaurin]
inactive: 1 nM -10.1% | 8.33 nM -8.56% | 100 nM -8.88% | 833.33 nM -23.9% | 10000 nM -31.5%

CCc1[nH]c(=O)[nH]c1C(=O)c1ccncc1 [piroximone]
inactive: 1 nM -0.93% | 8.33 nM 5% | 100 nM 3.91% | 833.33 nM 3.62% | 10000 nM -1.11%

O=C(/C=C/N1C[C@H]2C[C@@H]1CN2c1ccccn1)c1ccccc1O
inactive: 1 nM -0.57% | 8.33 nM -1.55% | 100 nM -0.95% | 833.33 nM -5.12% | 10000 nM -2.56%

O=C(O)c1cc(O)c2c(c1)[C@H]([C@H]1c3cc(C(=O)O)cc(O)c3C(=O)c3c(O[C@@H]4O[C@H](CO)[C@@H](O)[C@H](O)[C@H]4O)cccc31)c1cccc(O[C@@H]3O[C@H](CO)[C@@H](O)[C@H](O)[C@H]3O)c1C2=O [sennoside-A]
inactive: 1 nM -3.2% | 8.33 nM 0% | 100 nM 0.82% | 833.33 nM 0.38% | 10000 nM -2.08%

N[C@H](CO)C(=O)O [D-serine]
inactive: 1 nM -1.38% | 8.33 nM 1.46% | 100 nM -1.84% | 833.33 nM -1.45% | 10000 nM 1.69%

O=C([O-])c1ccccn1.O=C([O-])c1ccccn1.O=C([O-])c1ccccn1.[Cr+3] [chromium-picolinate]
inactive: 1 nM 0.6% | 8.33 nM 3.76% | 100 nM 1.3% | 833.33 nM -3.86% | 10000 nM 0.6%

CS(=O)(=O)c1ccc([C@@H](CC2CCCC2)C(=O)Nc2nccs2)cc1
inactive: 1 nM -0.6% | 8.33 nM -1.12% | 100 nM 1.31% | 833.33 nM 1.71% | 10000 nM 1.96%

Ic1cc(-c2ccccc2)ncn1 [4-iodo-6-phenylpyrimidine]
inactive: 1 nM -0.63% | 8.33 nM 0.56% | 100 nM -2.43% | 833.33 nM 1.94% | 10000 nM -1.36%

CC(COc1ccccc1)NC(C)C(O)c1ccc(O)cc1 (stereo not given) [isoxsuprine]
inactive: 1 nM 0.69% | 8.33 nM 2% | 100 nM -0.95% | 833.33 nM 1.95% | 10000 nM -1.14%

Nc1[nH]cnc2ncnc1-2 [adenine]
inactive: 1 nM 1.26% | 8.33 nM 0.3% | 100 nM 3.06% | 833.33 nM 6.45% | 10000 nM 3.2%

CCOC(=O)c1ccc(C#Cc2ccc3c(c2)C(C)(C)CCS3)nc1 [tazarotene]
inactive: 1 nM 0.41% | 8.33 nM 0.89% | 100 nM 1.7% | 833.33 nM 3.69% | 10000 nM 0.98%

Cc1nc(NC(=O)N2CCC[C@H]2C(N)=O)sc1-c1ccnc(C(C)(C)C(F)(F)F)c1 [alpelisib]
inactive: 1 nM 2.4% | 8.33 nM 0.48% | 100 nM 0.01% | 833.33 nM -1.87% | 10000 nM 0.02%

Cn1c2c(c3ccccc31)CCNCC2
inactive: 1 nM 3.79% | 8.33 nM 2.27% | 100 nM -0.51% | 833.33 nM 0.96% | 10000 nM -0.01%

Cc1c(N)c(=O)n(-c2ccccc2)n1C [ampyrone]
inactive: 1 nM -3.22% | 8.33 nM -2.95% | 100 nM -3.07% | 833.33 nM -2.31% | 10000 nM -1.12%

Cc1ccc(NC(=O)c2ccc(CN3CC[C@H](N(C)C)C3)c(C(F)(F)F)c2)cc1Nc1nccc(-c2cncnc2)n1 [bafetinib]
inactive: 1 nM 3.35% | 8.33 nM -0.19% | 100 nM 0.01% | 833.33 nM -3.15% | 10000 nM -4.8%
